We go through 40 molecules from PubChem BioAssay (Tox21).

Results filed as inconclusive are left out. A number with no mark means an inactive call. Activity calls are given as the source filed them. Calls follow the shape of the dose curve; as a rule, active = well fitted inhibition curve with a large enough effect in the signal ratio in the repeat runs (not every such curve was filed as active); inconclusive = weak or mixed curves, or effect the other way; inactive = flat fitted curve, though single readings scatter; the % refers to the signal ratio.
% is scaled to controls: 0 for no effect and ±100 for the full control effect.

This assay is described as follows: cAMP Responsive Elements (CRE) small molecule antagonists, cell-based qHTS assay (AID 1963591). Conditions: CRE-bla HEK293T, beta-lactamase FRET ratio; series mostly up to 92.4 µM; activity change, negative = inhibition: at the top concentration. An excerpt: U.S. Tox21 Program National Center for Advancing Translational Sciences [NCATS] Division of Preclinical Innovation [DPI] U.S. Environmental Protection Agency [EPA] National Institutes of Environmental Health Sciences [NIEHS] National Toxicology Program [NTP] U.S. Food and Drug Administration [FDA] Tox21 Assay Overview: CREB (cyclic-AMP Responsive Element Binding Protein) is a cellular transcription factor. It binds to certain DNA sequences called cAMP Responsive Elements (CRE) and regulates the transcription of the genes. […] This cell line can be used to find agonists/antagonists of the cyclic AMP signaling pathway. The activation of the report gene under culture conditions can be detected by fluorescence intensity. This cell line has been used to screen the Tox21 10K compound library to […].
Tox21 Assay Protocol Summary: CRE-bla Hek 293T cells were suspended in assay medium (DMEM containing 10% dialyzed FBS, 0.1 mM NEAA, 1 mM sodium pyruvate and 25 mM HEPES) and dispensed at 2,000 cells/4 uL /well into 1536-well black wall/clear bottom plates using a Multidrop Combi (ThermoFisher Scientific, Waltham, MA) dispenser. After the assay plates were incubated at 37 C/5% CO2 for 18 hrs, 23 nL of compounds dissolved in DMSO, positive controls or DMSO only was transferred to the assay plate by a pintool workstation (Kalypsys, San Diego, CA), followed by addition of 1 […] uL of 1.25uM NKH477 (0.25 uM as final concentration) in assay medium using a Flying Reagent Dispenser (Aurora Discovery, San Diego, CA). The plates were incubated at 37 C and 5% CO2 for 3 hrs. Then 1 uL of LiveBLAzer B/G FRET substrate (Invitrogen, Carlsbad, CA) was added to each well using Bioraptr Flying Reagent Dispenser (FRD, Aurora Discovery, San Diego, CA). The plates were incubated at room temperature for 2 h.
(In qHTS, concentration-response curves come from the screen itself.)
In the case of `CCCCCCCOC(C)=O`, the “activity change, negative = inhibition” value was -1.31%.
Take `O=C(O)C[C@H](NC(=O)OCc1ccccc1)C(=O)O`: the “activity change, negative = inhibition” value was 1.51%.
For `CCC(C)NC(N)=O` (stereo not given), the “activity change, negative = inhibition” value was 8.41%.
With `COC(c1ccccc1)(c1ccccc1)[C@H](Oc1nc(C)cc(C)n1)C(=O)O`, the “activity change, negative = inhibition” value is 3.04% [at 42.4 µM].
The same measure, in the same setting: to `CCOC(=O)CN1CCCC1=O` belongs 5.06% [at 42.4 µM].
In the case of `CC(C)(c1cc(Br)c(O)c(Br)c1)c1cc(Br)c(O)c(Br)c1`, the “activity change, negative = inhibition” value is -1.43%.
On the same count and under the same terms, to `Nc1ccncc1N` belongs 0.607% [at 42.4 µM].
On to `O=S(=O)(O)c1ccc2cc(O)c(S(=O)(=O)O)cc2c1`, for which the “activity change, negative = inhibition” value was -12%.
The same measure, in the same setting: to `COc1ccc(Br)c(C)c1` belongs -10.9%.
In the case of `O=C(O)c1cc(N=Nc2ccc(S(=O)(=O)Nc3ccccn3)cc2)ccc1O`, the Potency result is “inactive”.
With `COCCOCCOCCOCCOCCO`, the “activity change, negative = inhibition” value is 8.78%.
`CCCOCCOCCO`: the “activity change, negative = inhibition” value was -4.15%.
In the case of `O=C1Cc2cc(Cl)ccc2N1`, the “activity change, negative = inhibition” value was 4.37% [at 42.4 µM].
With `C=CCCC`, the “activity change, negative = inhibition” value was 3.58%.
Consider `C=CC(C)(O)CC/C=C(\C)CC` (stereo not given), for which the “activity change, negative = inhibition” value was 0.0262%.
On the same count and under the same terms, as for `CC(O)C(C)O` (stereo not given), the figure is -0.0161%.
With `CC(=O)N(O)CCCCCNC(=O)CCC(=O)N(O)CCCCCNC(=O)CCC(=O)N(O)CCCCCN`, the “activity change, negative = inhibition” value is 1.69% [at 42.4 µM].
Regarding `CC(=O)OC[C@H]1O[C@@H](OC(C)=O)[C@H](OC(C)=O)[C@@H]1OC(C)=O`, the “activity change, negative = inhibition” value is -3.59% [at 42.4 µM].
Consider `C=C[C@H]1CN2CC[C@H]1C[C@@H]2[C@@H](O)c1ccnc2ccc(OC)cc12`, for which the “activity change, negative = inhibition” value was 10.3% [at 42.4 µM].
Turning to `OC1CCCCCCCCCCC1`, the Potency entry was “inactive”.
For `COC(=O)c1cc(Cl)ccc1OC`, the “activity change, negative = inhibition” value was 1.86% [at 42.4 µM].
Turning to `CCCCCOC(C)=O`, the Potency result is “inactive”.
Take `O=Cc1ccccc1C=O`: the “activity change, negative = inhibition” value is 0.0766% [at 42.4 µM].
In the case of `CCCCCC/C(C=O)=C\c1ccccc1`, the Potency entry was “inactive”.
In the case of `N#[N+]c1ccc2c(S(=O)(=O)[O-])cccc2c1O`, the “activity change, negative = inhibition” value was 8.28%.
Same read-out and setting: to `O=C1CCN(c2ccccc2)N1` belongs 6.75%; to `O=S(=O)(O)CCN1CCN(CCO)CC1`, -7.26%; to `CCCCCCCCCCCCCCCCBr`, -0.0105% [at 18.9 µM].
Still for that read-out and setting: as for `O=C(O)C1CCC(C(=O)O)CC1` (stereo not given), the figure is -6.16%; as for `N[C@@H](CSSC[C@H](N)C(=O)O)C(=O)O`, -2.16% [at 0.349 µM].
Consider `CCCCCCOC(=O)c1ccccc1O`, for which the “activity change, negative = inhibition” value is 7.39%.
The same measure, in the same setting: as for `O=C(NCN1CCOCC1)c1cnccn1`, the figure is -1.06% [at 42.4 µM]; as for `Cc1ccc(-c2ccccc2C#N)cc1`, -10% [at 42.4 µM]; as for `Cc1ccc(C(C)(C)O)cc1`, 2.82%.
Take `CC(C)(Oc1ccc(CCNC(=O)c2ccc(Cl)cc2)cc1)C(=O)O`: the Potency result is “inactive”.
Consider `CN(C)CCCNCCCN`, for which the “activity change, negative = inhibition” value is 9.98%.
As for `OCc1ccccc1`, the Potency entry was “inactive”.
As to `CC(=O)OCCC1CCCCC1`, the “activity change, negative = inhibition” value is -0.166%.
As for `O=C(O)c1ccc(CO)o1`, the “activity change, negative = inhibition” value was 1.28%.
In the case of `CC(C)CCCC(C)N` (stereo not given), the “activity change, negative = inhibition” value was -1.23% [at 42.4 µM].
